Experimental data published in PubChem BioAssay (EPA / NIEHS).
Several values for one entry are separate records, joined by “and”; a condition that tells them apart may be missing. Identical values can stand only once. Activity calls are given as the source filed them. The calls were made as follows: active = hit-call score of the fitted dose curve at least 0.9, where 1 is the maximum; inactive = score below 0.9.

Read-out: Monocyte Chemoattractant Protein-1 (MCP1), CCL2 (gene 6347)
Assay: BSK_hDFCGF_MCP1: BioMAP Diversity Plus: hDFCGF Assay for Monocyte Chemoattractant Protein-1 (MCP1) Biomarker Activity (AID 2284285)
Details: primary human foreskin fibroblasts
Method: BSK_hDFCGF is a cell-based, multiplexed-readout assay that uses foreskin fibroblast, a human skin primary cell, with measurements taken at 24 hours after chemical dosing in a 96-well plate.BSK_hDFCGF_MCP1 is an assay component measured in the BSK_hDFCGF assay. It measures MCP-1 antibody related to regulation of gene expression using ELISA technology.Data from the assay component BSK_hDFCGF_MCP1 was analyzed at the endpoint, BSK_hDFCGF_MCP1, in the positive analysis fitting direction relative to DMSO as the negative control and baseline of activity. Using a type of binding reporter, gain or loss-of-signal activity can be used to understand protein changes. To generalize the intended target to other relatable targets, this assay endpoint is annotated to the 'cytokine' intended target family, where the subfamily is 'chemotactic factor'.
The levels of cell surface (or secreted, indicated by the prefix "s") biomarker endpoints were measured by ELISA. Overt cytotoxicity to cells in confluent adherent cultures (all systems other than the BT system) was assessed by measuring total protein levels using sulforhodamine B (SRB) staining in parallel cultures at the time of biomarker measurements, indicated as SRB endpoints. For proliferation assays for adherent cell types, individual cell types are cultured at sub-confluence and relative cell numbers quantified by SRB staining at time points optimized for each system (48 h: 3C and CASM3C systems; 72 h: BT and HDF3CGF systems; 96 h: SAg system). SRB was performed by staining cells with 0.1% SRB after fixation with 10% TCA and reading wells at 560 nm.Viability and proliferation of PBMC (T cells) was quantified by Alamar Blue reduction for the SAg and BT systems. For PBMC viability (referred to as PBMC Cytotoxicity within the assay endpoint names), cells were plated (75,000/well in a 96-well plate) and then chemical samples added for 1 h before addition of activators, SEB and TSST-1 (20 ng/mL final concentration each). Cells were incubated for 90 h. Then, Alamar Blue (20 uL/well) (Invitrogen, Cat DAL1100) was added for 6 h, and the plates were read with a fluorescence microplate reader at 546/580 nm (excitation/emission). For PBMC proliferation, cells were plated and activated as above but incubated for only 16 h prior to addition of Alamar Blue. Plates were read after 6 h.

SMILES	outcome	AC50
O=C(O)C(F)(F)OC(F)(F)C(F)(F)OC(F)(F)C(=O)O	inactive	
COP(=O)(CCC(=O)NCO)OC	inactive	
O=C(O)C(F)(OC(F)(F)C(F)(F)C(F)(F)F)C(F)(F)F (stereo not given)	inactive	
O=C(O)C(F)(F)OC(F)(F)C(F)(F)OC(F)(F)F	inactive	
OCC(F)(F)OC(F)(F)C(F)(F)OC(F)(F)CO	inactive	
O=C(O)C=CC(F)(C(F)(F)F)C(F)(F)F	inactive	
CC(O)C(F)(F)C(F)(F)F (stereo not given)	inactive	
COC(=O)C(F)(F)C(F)(F)OC(F)(C(F)(F)F)C(F)(F)OC(F)=C(F)F (stereo not given)	inactive	
C=CC(=O)OCC(F)(F)C(F)F		40.7 µM (active) and 41.8 µM (active)
OCC(F)(F)OC(F)(F)C(F)(F)OC(F)(F)C(F)(F)OC(F)(F)F	inactive	
NC(=O)C(F)(F)C(F)(F)F	inactive	
OCC(F)(F)OC(F)(F)C(F)(F)OC(F)(F)C(F)(F)OC(F)(F)CO		30 µM (active) and 23.7 µM (active)
O=S(=O)(F)C(F)(F)C(F)(F)C(F)(F)C(F)(F)C(F)(F)C(F)(F)C(F)(F)C(F)(F)F	inactive	
O=C(O)C(F)(F)C(F)(F)C(=O)O	inactive	
FC(F)(F)C(F)(C(F)(F)F)C(F)(F)C(F)(F)CC1CO1 (stereo not given)	inactive	
